DNA Pol III inh: inhibitors of bacterial DNA polymerase III holoenzyme | reconstituted DNA polymerase III holoenzyme replication, biochemical | Potency, µM (doses to about 57.1 µM) | 71,000 compounds, 0.25% hits | AID 603
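Reconstituted *E. coli* holoenzyme (0.35 nM Pol III, 1 nM beta, 154 nM SSB, 2 nM primase) was preincubated with compound for 15 min at RT. Synthesis on 1.4 nM ssM13Gori ran 35 min, then was stopped with PicoGreen/EDTA and read as dsDNA fluorescence.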
Epigenetic mod: epigenetic GFP locus derepression in mouse cells. mouse C127i GFP locus derepression, cytometry, 30 h. Potency, µM (highest dose often 46.1 µM). 68,000 compounds, 0.09% hits
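Murine C127i mammary cells carrying a silenced, stably integrated CMV-driven GFP reporter were treated with compound for 30 hours at 37 C. After PBS washes, GFP-positive cells were counted by laser-scanning microplate cytometry.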
UbGFP stabilizer: inhibits proteasome, raising ubiquitin-GFP reporter fluorescence; Ubiquitin-GFP reporter cells, proteasome inhibition, GFP fluorescence; response scale: untreated = 0%, 10 µM MG-132 = 100%; Potency, µM (top dose mostly 45.9 µM), hits mostly activators; 67,000 tested, under 10 active; active = well fitted activation curve with a large enough effect, not every such curve was filed as active; inconclusive = small, poorly fitted or top-dose-only effect, or another doubt; inactive = no such curve, though single readings can be large or run the other way
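Reporter cells (U2OS, ubiquitin-G76V-GFP fusion) are plated overnight, then treated 4 hr at 37 °C with compound titrations from 46 uM down to 2.9 nM. Activity is scaled against untreated cells and 10 uM MG-132.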
Tau filament bind: binders of human tau filaments. Potency, µM (highest dose often 57.1 µM). recombinant tau filaments, thioflavin S fluorescence, 15 h; filaments grown with octadecylsulfate alongside compound. 71,000 compounds, 2% hits. AID 596;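 note: actives lower thioflavin S fluorescence by blocking filaments or displacing dye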
Target sequence (P10636 whole entry, looked up): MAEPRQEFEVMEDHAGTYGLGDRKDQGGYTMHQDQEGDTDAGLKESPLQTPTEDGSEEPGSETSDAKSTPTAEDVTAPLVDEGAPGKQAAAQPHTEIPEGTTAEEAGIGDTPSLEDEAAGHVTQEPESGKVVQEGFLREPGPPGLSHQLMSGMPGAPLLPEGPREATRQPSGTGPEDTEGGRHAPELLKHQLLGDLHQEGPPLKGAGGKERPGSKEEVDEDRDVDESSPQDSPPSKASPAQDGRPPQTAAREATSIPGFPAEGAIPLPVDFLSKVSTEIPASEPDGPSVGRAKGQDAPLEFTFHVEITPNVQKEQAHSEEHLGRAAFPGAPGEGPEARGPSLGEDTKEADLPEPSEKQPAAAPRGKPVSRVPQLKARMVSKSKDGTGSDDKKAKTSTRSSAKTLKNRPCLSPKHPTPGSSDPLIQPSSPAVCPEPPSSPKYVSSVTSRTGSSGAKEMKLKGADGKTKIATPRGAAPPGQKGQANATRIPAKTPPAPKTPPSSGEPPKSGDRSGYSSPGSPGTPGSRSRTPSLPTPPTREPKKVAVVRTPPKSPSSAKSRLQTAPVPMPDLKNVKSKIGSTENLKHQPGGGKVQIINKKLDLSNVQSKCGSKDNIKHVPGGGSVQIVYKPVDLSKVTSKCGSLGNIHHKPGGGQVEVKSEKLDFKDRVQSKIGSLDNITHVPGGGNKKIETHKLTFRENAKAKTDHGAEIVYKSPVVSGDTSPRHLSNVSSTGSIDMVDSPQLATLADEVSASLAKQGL
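Tau 2 uM in ThS buffer dispensed; compound added; 60 uM ODS added (finals 1 uM tau, 30 uM ODS); 15 h 37 C; fluor ex450/em510.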
HBB splice mod: alters splicing of the hemoglobin beta chain; 65,000 compounds, 0.06% hits; HBB splicing reporter cell assay, activation; EGFP reporter with mutant IVS2-654 intron; response scale: normalised to 500 nM splice-correcting PNA; Potency, µM (highest dose often 46.1 µM), most hits filed as activators
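HeLa cells stably expressing EGFP interrupted by mutant beta-globin intron 2 (IVS2-654), 500/well in 2% FCS. Treated with compound for 2 days at 37C. Splicing correction scored as total well GFP intensity (488 nm excitation, 500-520 nm emission); 500 nM antisense PNA served as control.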
15-hLO inh: inhibitors of human 15-lipoxygenase (ALOX15) | purified 15hLO-1, xylenol orange hydroperoxide absorbance | Potency, µM (highest dose often 57.1 µM), actives largely listed as inhibitors | 74,000 compounds, 1.4% hits | AID 887; note: nearly all actives have a fitted effect of over 55% in size
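Purified human 15hLO-1 (40 nM) in 25 mM Hepes pH 7.5, 0.01% Triton X-100, preincubated 15 min RT with compound, then 50 uM arachidonic acid for 6 min. Hydroperoxide read by ferrous/xylenol orange, 30 min; 573/405 nm absorbance ratio gave progress.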
Of the large screens only hits and unclear results are named; the others gave an inactive call. This is a sample that favours compounds with a hit; in the whole collection about 3.2% have one here. Unless noted, calls come from the whole dose curve; as a rule, active = well fitted curve in the direction sought with a large enough effect; inconclusive = small, poorly fitted or top-dose-only effect, or another doubt; inactive = no such curve, though single readings can be large; an effect the other way counts as inactive or inconclusive.

O=C(Nc1ccc(-n2nncc2-c2ccco2)cc1)c1cc2ccccc2oc1=O	DNA Pol III inh 13µM
CC(N=C1NS(=O)(=O)c2ccccc21)c1ccccc1 (stereo unspecified)	none
CCn1c(=O)c(C(=O)CN2CCCc3ccccc32)c(N)n(Cc2ccccc2)c1=O	Tau filament bind 25µM
Clc1ccc2c(c1)C1OCCC1C(c1ccco1)N2 (stereo unspecified)	Tau filament bind 25µM (no result: HBB splice mod)
O=C(O)c1ccc(Cl)c2c1C1C=CCC1C(c1ccccn1)N2 (stereo unspecified)	DNA Pol III inh inconclusive, 15-hLO inh 16µM
C=CCc1cccc(C2C(C)CCC3C(=O)N4C(Cc5c([nH]c6ccccc56)C4c4cc(OC)c(OC)c(OC)c4)C(=O)N32)c1 (stereo unspecified)	none (no result: DNA Pol III inh, Epigenetic mod, UbGFP stabilizer, Tau filament bind)
O=C(O)CC[C@@H](NC(=O)c1ccccc1C(=O)O)C(=O)O	none
O=C(Nc1c(F)cc(F)cc1Br)c1cc(-c2ccco2)on1	none
CCOC(=O)/C(C#N)=C1/C=Cc2ccccc2N1CC	Tau filament bind 16µM
Cc1onc(-c2ccccc2Cl)c1C(=O)N1CCCc2ccccc21	none
Nc1nc2ccc(Cl)cc2c2nc(-c3ccco3)nn12	none
O=C(Nc1cccc2ccccc12)N1CCN(Cc2ccccc2)CC1	15-hLO inh 0.63µM
CC1CCCCN1Cc1nc2c(c(=O)n(C)c(=O)n2C)n1Cc1c(F)cccc1Cl (stereo unspecified)	HBB splice mod inconclusive, 15-hLO inh 25µM (no result: Epigenetic mod)
O=C(Nc1ccc(O)cc1)C1CC=CCC1 (stereo unspecified)	Tau filament bind 13µM, 15-hLO inh inconclusive
Cc1onc(-c2ccccc2)c1C(=O)Nc1ccc2c(c1)OCO2	UbGFP stabilizer inconclusive, Tau filament bind 16µM
Cc1ccc(-c2cc(-c3ccc(F)cc3)nc(N)c2C#N)o1	none
CC(=O)Nc1nc2n(n1)C(c1ccccc1)C=C(c1ccccc1)N2 (stereo unspecified)	15-hLO inh 20µM
Oc1ccccc1-c1cc(C(F)(F)C(F)F)nc(-c2ccccc2)n1	none
COc1cc(Cl)ccc1NC(=O)COc1ccccc1C(=O)N1CCN(c2ccc(O)cc2)CC1	15-hLO inh 25µM
Nc1cc(CN2C(=O)c3ccccc3C2=O)cc(Cl)c1O	15-hLO inh 10µM
Cc1ccc2nsnc2c1S(=O)(=O)N1CCN(CCc2ccccc2)CC1	Tau filament bind 25µM
CC1(CC(=O)O)O[C@H]2CCCCC[C@H]2O1 (stereo partly specified) (tested in a mixture with another compound)	none
CN(C)CCCn1cc(C2=C(c3c[nH]c4ccccc34)C(=O)NC2=O)c2ccccc21	Tau filament bind 2µM (no result: HBB splice mod)
CC(C)[C@@H]1NC(=O)[C@H](CCCCN)NC(=O)[C@H](Cc2c[nH]c3ccccc23)NC(=O)[C@H](Cc2ccc(O)cc2)NC(=O)[C@H](C)N(C)C(=O)[C@H](Cc2ccccc2)NC1=O	none
CCOC(=O)c1cnn2c(C(F)(F)F)cc(-c3cn(C)nc3C)nc12	none
Cc1ccc(NC(=O)CC2Nc3ccccc3NC2=O)cc1Cl (stereo unspecified)	Tau filament bind 20µM
O=C(Nc1ccc(-n2nncc2-c2ccco2)cc1)c1cccc(F)c1	Tau filament bind inconclusive
CN(C)c1ccc(NC(=O)CN2CCC(C(=O)c3ccc(F)cc3)CC2)cc1	Tau filament bind 16µM
Cc1cccc(Nc2ncnc3ccccc23)c1	none (no result: DNA Pol III inh, UbGFP stabilizer, Tau filament bind, HBB splice mod, 15-hLO inh)
COc1ccc(OC)c(S(=O)(=O)NCc2ccccc2)c1	none
CN(C)CCNC(=O)c1ccc(-n2c(=O)c(=O)[nH]c3ccccc32)cc1	none (no result: DNA Pol III inh, Epigenetic mod, UbGFP stabilizer, Tau filament bind, HBB splice mod)
CCCC=O	none (no result: Epigenetic mod, UbGFP stabilizer)
C[Si](C)(c1ccc(C(=O)O)cc1)c1ccc(C(=O)O)cc1	none
c1coc(-c2nc3c4c5c(sc4ncn3n2)CCCC5)c1	none
N=c1ccn2c(n1)O[C@@H]1[C@@H](O)[C@H](CO)O[C@H]12	none
Cc1cc(C)c(S(=O)(=O)Nc2ccc(O)cc2)c(C)c1	none
N#C[C@@H](Cc1ccc(O)c(O)c1)C(=O)N1CCc2ccccc21	15-hLO inh 0.63µM
C=C(C)CSC1=C(C#N)C(c2ccccc2Cl)CC(=O)N1 (stereo unspecified)	15-hLO inh 16µM
Cc1ccc(-c2cc(-c3ccccc3Cl)c(C#N)c(N)n2)o1	Tau filament bind 13µM, 15-hLO inh 7.9µM
c1ccc(Nc2nc(-c3ccoc3)nc3ccccc23)cc1	Tau filament bind 13µM
NC=O	none (no result: Epigenetic mod, UbGFP stabilizer)
C1=CC2c3ccccc3NC(c3ccncc3)C2C1 (stereo unspecified)	Tau filament bind 7.9µM, 15-hLO inh inconclusive
Nc1ccccc1SCC(=O)N1CCc2ccccc21	none (no result: HBB splice mod)
N#C/C(C(=O)c1ccccc1)=C1/SC=C(N)N1c1ccccc1	15-hLO inh 16µM
N#CC1=C(N)OC(c2ccccc2)=C(C#N)C1c1ccc2c(c1)OCO2 (stereo unspecified)	15-hLO inh 32µM
Cc1cc(Nc2ccc(F)cc2F)n2ncnc2n1	none

Screening data as filed in PubChem.
